# Source: PubChem (The Scripps Research Institute Molecular Screening Center)
# GPR151 ag: activators of human GPR151, primary screen, cell-based, PathHunter beta-arrestin, luminescence; PathHunter beta-arrestin GPR151 cells; activation, % at 11.2 µM; 1% of 650,000 active; AID 1508602, 2020; in the data active = activation above about 4.9%
# FBW7 act: FBW7 E3 ligase activators, primary screen, biochemical, AlphaScreen, human; F-box/WD repeat-containing protein 7 (Homo sapiens), Q969H0; AlphaScreen FBW7–phospho-cyclin E peptide binding, activator screen; normalized activity (activation), % at 26.1 µM; 0.13% of 650,000 active; in the data active = normalized activity above about 1.9%;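 also: purified mutant Fbw7 with reduced substrate affinity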
# Target sequence (Q969H0 whole entry, looked up): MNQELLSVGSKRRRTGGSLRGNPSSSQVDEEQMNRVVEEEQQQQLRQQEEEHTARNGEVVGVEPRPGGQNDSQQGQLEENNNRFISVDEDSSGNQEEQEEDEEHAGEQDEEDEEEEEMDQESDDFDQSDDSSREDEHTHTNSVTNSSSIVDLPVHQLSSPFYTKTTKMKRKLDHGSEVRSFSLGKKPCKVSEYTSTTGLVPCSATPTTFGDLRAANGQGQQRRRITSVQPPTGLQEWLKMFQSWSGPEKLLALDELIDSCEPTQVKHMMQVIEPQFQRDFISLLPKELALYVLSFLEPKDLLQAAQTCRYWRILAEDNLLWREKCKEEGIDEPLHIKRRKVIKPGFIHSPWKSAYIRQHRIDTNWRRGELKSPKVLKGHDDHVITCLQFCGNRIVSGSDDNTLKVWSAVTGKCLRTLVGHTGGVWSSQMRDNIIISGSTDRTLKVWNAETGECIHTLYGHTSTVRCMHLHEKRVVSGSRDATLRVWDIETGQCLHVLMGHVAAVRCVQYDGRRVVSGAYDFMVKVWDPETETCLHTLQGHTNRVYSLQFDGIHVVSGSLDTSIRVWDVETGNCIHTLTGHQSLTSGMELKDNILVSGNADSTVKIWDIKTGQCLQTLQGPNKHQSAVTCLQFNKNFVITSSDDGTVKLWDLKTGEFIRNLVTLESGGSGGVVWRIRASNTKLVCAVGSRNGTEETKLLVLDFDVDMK
# TEAD-YAP inh: TEAD-YAP interaction inhibition, primary screen, TEAD-YAP interaction inhibitor project, luminescence, HEK-TIYL cells | TEAD-Gal4/YAP UAS-luciferase luminescence | inhibition, % at 9.12 µM | 1.4% of 640,000 active | AID 1259422, 2018; in the data active = inhibition above about 32%
# MITF primary: MITF inhibitors, primary screen, biochemical, AlphaScreen, human. AID 1259374, 2018. Microphthalmia-associated transcription factor (Homo sapiens), O75030. inhibition, % at 2.6 µM. AlphaScreen MITF homodimerization, bead proximity signal. 0.91% of 650,000 active; in the data active = inhibition above about 50%
# A number is an active result; 0 = inactive. A selection: hits, their analogues and other compounds. The true share with any hit is near 3.4%.
SMILES,GPR151 ag,FBW7 act,TEAD-YAP inh,MITF primary
O=C(O)CSc1nc2ccccc2n1CC(=O)NC1CCCCC1,0,1.9,0,0
COc1cccc(Nc2nc(-c3cc(OC)c(OC)c(OC)c3)nc3ccccc23)c1,0,0,37,0
CCOC(=O)C1=C(C)N=c2s/c(=C\c3cn(Cc4ccccc4)c4ccccc34)c(=O)n2C1c1cccs1 (stereo not drawn),0,0,0,0
COC(=O)C1=C(C)NC2=C(C(=O)CC(C)(C)C2)C1c1cccc(Cl)c1Cl (stereo not drawn),0,2.0,0,0
CC1CCc2c(sc(NC(=O)c3ccc(S(=O)(=O)N4CCc5ccccc5C4)cc3)c2C(N)=O)C1 (stereo not drawn),0,0,0,0
CCN1CCN(C(CC(C)C)c2nnnn2CC2CCCO2)CC1 (stereo not drawn),0,0,0,0
CN(C)c1ccc(/C=C2\Oc3c(ccc(O)c3O)C2=O)cc1,0,0,0,55
O=C(O)c1cccc(COc2ccc3ccccc3c2)c1,0,0,86,0
CCN(CC)C(=O)C1CCCN(c2nc(Nc3cc(OC)c(OC)c(OC)c3)c3ncn(CCN4CCCC4=O)c3n2)C1 (stereo not drawn),0,0,0,0
CCS(=O)(=O)c1ncc(Cl)c(C(=O)Nc2cccc(Cl)c2C)n1,0,0,57.4,0
COc1ccc(/C=C(/C#N)c2nc(C3CC3)cs2)cc1OC,0,0,0,0
Cc1ccc(C)c(NCN2C(=O)c3cccnc3C2=O)c1,0,0,0,0
Cc1nnc(SCC(=O)c2cc(C)n(CC3CCCO3)c2C)s1 (stereo not drawn),0,0,41.5,0
CCCCOC(=O)c1cccc(NC(=O)c2ccc(C(C)(C)C)cc2)c1,0,0,52,0
Cc1ccc(Nc2nc(-c3c(C)nc4ccccn34)cs2)cc1,0,0,53.3,0
CCOc1ccc(-c2cn[nH]c2N)cc1,0,0,47.8,0
O=C(/C=C/c1ccc(F)cc1)Nc1cc([N+](=O)[O-])ccc1F,0,0,53,0
CC(C)(C)C(=O)Nc1ccc(C(=O)Nc2cccc(O)c2)cc1,0,0,63.8,0
Cc1ccc(S(=O)(=O)N(CCC(=O)N2CCOCC2)Cc2c(Cl)cccc2Cl)cc1,0,0,0,0
COc1ccccc1/C=N/NC(=O)c1ccccc1Cl,0,0,0,0
NC(=O)c1ccccc1NC(=O)/C=C/c1ccc(Cl)cc1,0,0,0,0
COC(=O)C1=C(C(=O)OC)SC(=C2C(=S)C(C)(C)N(C(=O)c3cccc(Br)c3)c3ccccc32)S1,0,0,0,0
Cc1ccccc1C(=O)O/N=C(\N)c1ccccn1,0,0,49,0
O=C(CC(Sc1cccc2cccnc12)c1ccc(OC(F)F)cc1)c1ccco1 (stereo not drawn),0,0,51.1,0
O=C(Cc1cn(-c2ccc(Nc3ccc(N4CCOCC4)cc3)nn2)c2ccccc12)NCc1ccccc1,0,0,48,0
SMILES,GPR151 ag,FBW7 act,TEAD-YAP inh,MITF primary
Cc1cc(Nc2nc(Nc3ccc(Cl)c(C)c3)nc(Sc3nc4ccccc4o3)n2)ccc1Cl,0,0,0,0
O=C(CNCCCO)Nc1ccccc1N1CCCCCC1,0,0,0,0
Cn1nccc1Nc1nc(NCCN2CCOCC2)c2ncn(-c3ccsc3)c2n1,0,0,50,0
COc1ccc(NC(=S)NCC(O)c2ccccc2)c(OC)c1 (stereo not drawn),0,0,0,0
CCCCc1ccc(-c2nc(Nc3ccc(OCc4ccccc4)cc3)c3ccccc3n2)cc1,0,0,35,0
Cc1sc2ncnc(Sc3nnc(N)s3)c2c1C,0,0,36.7,0
Cc1cc(-c2cnc(N3CCCC3)nc2C2CCN(Cc3ccnn3C)CC2)on1,0,0,0,0
COc1ccc(/C=C(/C#N)c2nc3ccccc3[nH]2)cc1,0,0,0,0
Cc1cc(C)n2nc(SCC(=O)NCCc3ccccc3)nc2n1,0,0,0,0
CCC(C)C(=O)Nc1ccc(-c2nc3ccccc3o2)cc1 (stereo not drawn),0,0,37.8,0
COc1cccc(NC(=O)Cn2cnc3c(cnn3-c3ccccc3C)c2=O)c1,0,0,0,0
COC(=O)c1c(N)sc(C(=O)Nc2cccc(Cl)c2)c1C,0,0,71.7,0
O=C(Nc1cccc(OC(=O)c2ccc(Cl)cc2)c1)c1ccc([N+](=O)[O-])cc1,0,0,32,0
COc1cccc(C(=O)NC(c2ccccc2)c2cc(Cl)c3cccnc3c2O)c1 (stereo not drawn),0,0,0,0
COc1ccc(C(=O)N=c2nc3ccccn3s2)cc1,0,0,69.9,0
O=C(O)CCc1ccc(-c2cnn3c(NCc4ccco4)ccnc23)cc1,0,0,33.1,0
COc1ccc(-c2nc(NCc3nc4ccccc4[nH]3)c3ncn(C(C)C)c3n2)cc1,0,0,71.5,0
Cn1c(/C=C/c2cccc(Oc3ccccc3)c2)c([N+](=O)[O-])c(=O)n(C)c1=O,0,0,45,0
N=c1sccn1CC(=O)c1ccc(Br)cc1,0,0,0,0
N#CC1=C(N)Oc2c(ccc3cccnc23)C1c1ccccc1F (stereo not drawn),0,0,58,0
COc1ccc(CN2CCN(Cc3ccccc3[N+](=O)[O-])CC2)c(OC)c1OC,0,0,0,0
Cc1c(C(=O)OCCOC(C)C)[nH]c2c1C(=O)CC(c1ccccc1)C2 (stereo not drawn),0,0,48,0
O=C(Cc1cccs1)N/N=C\C=C\c1ccccc1,0,0,0,0
COc1ccc(/C=N/n2ncnc2SC)cc1OC,0,0,0,0
Cc1ccccc1NC(=O)Nc1ccccc1C,0,0,0,0
SMILES,GPR151 ag,FBW7 act,TEAD-YAP inh,MITF primary
Cc1cccc(N(C)S(=O)(=O)c2ccc3c(c2)oc(=O)n3C)c1,0,0,46,0
Cc1nnc(SCC(=O)c2ccc(F)cc2)o1,0,0,0,0
CCS(=O)(=O)N1CCN(S(=O)(=O)c2ccccc2[N+](=O)[O-])CC1,0,0,0,0
CC12CCC(=O)C=C1CC[C@@H]1[C@@H]2[C@@H](O)CC2(C)[C@@H](C(=O)CO)CC[C@@H]12 (stereo partly drawn),0,0,0,0
O=C(Cn1cnc2c(-c3ccc(F)cc3)csc2c1=O)NCc1ccccc1,0,0,49,0
c1ccc2ncc(-c3ccc4c(c3)COC3(CCNCC3)O4)cc2c1,0,0,64,0
O=C(CC(NCc1ccco1)C(=O)O)Nc1ccc(Oc2ccccc2)cc1 (stereo not drawn),0,0,0,0
COc1cccc(/C=N\NC(=O)C(C)Oc2ccc(Cl)cc2)c1 (stereo not drawn),0,0,0,0
O=C(NCCc1ccccc1)c1cc(-c2ccc(O)cc2)on1,0,0,0,0
Cc1n[nH]c(C)c1-c1ccc2cnc(Nc3ccc(-n4cnc(N5CCOCC5)n4)cc3)nc2c1,0,0,34.5,0
